Here are results for 23 compounds from PubChem BioAssay.

As a reminder, the inhibition is the change of the read-out against control, counted positive when it falls.

Experiment [1] in a line: antimalarial activity against Dd2 strain (AID 2302;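 active means growth inhibition above 50% at the single 2 µM test dose, taken to imply half-maximal potency below 2 µM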;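 further: 0% = DMSO untreated growth and 100% = chloroquine plus artemisinin killed control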). The conditions noted are these: P. falciparum Dd2 in RBCs, LDH growth readout, 72 h; at 2 µM; stronger effect = higher value.
Experiment [2] concerns the target L-lactate dehydrogenase (Plasmodium falciparum (isolate CDC / Honduras)) (UniProt Q27743). Briefly: PfLDH activity inhibition – cell lysate, 3D7 strain, counter-screen for P. falciparum growth inhibition project (AID 2304).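 Further: 0% = vehicle and 100% = reference inhibitor.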 The conditions noted are these: P. falciparum 3D7 crude extract, LDH APAD/NBT absorbance; at 2 µM; stronger effect = higher value. On the technique in general: A counterscreen serves to expose hits that act by an unwanted route or on another target.

Experiment [3] in a line: inhibition of 3D7 malaria parasite growth – strain 3D7 (AID 2306).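 Further: 0% = DMSO wells and 100% = chloroquine plus artemisinin control wells.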 The conditions noted are these: P. falciparum 3D7 erythrocytic growth, LDH absorbance, 72 h; at 2 µM; stronger effect = higher value.
Experiment [4] has as its target Calcium-dependent protein kinase 1 (Plasmodium falciparum (isolate 3D7)) (UniProt P62344). The experiment in a line: PfCDPK1 kinase inhibitors, biochemical, TCAMS library (AID 1159585; cut-off not given, nearly all actives have IC50 up to about 0.98 µM;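 further: inhibitors leave more ATP so luminescence rises with inhibition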). The conditions noted are these: recombinant PfCDPK1, Kinase-Glo ATP depletion luminescence. (In general: Kinase-Glo reads ATP consumption through a luciferase reaction.)
The target in experiment [5] is Plasmodium falciparum protein kinase 6 (PK6, PF3D7_1337100) (UniProt Q8IDW1). The experiment in a line: PfPK6 kinase inhibitors, biochemical, TCAMS library (AID 1159586). The conditions noted are these: recombinant PfPK6, Kinase-Glo ATP depletion luminescence.
The target of experiment [6] is Protein kinase 7 (PK7), Plasmodium falciparum 3D7 (PF3D7_0213400) (UniProt Q7YTF7). Briefly: inhibition of Plasmodium PK7 catalytic activity – biochemical, TCAMS antimalarial set, Kinase-Glo luminescence (AID 1159587). The following applies: recombinant PfPK7, Kinase-Glo ATP depletion luminescence.
The target of experiment [7] is Calcium-dependent protein kinase 4 (Plasmodium falciparum (isolate 3D7)) (UniProt Q8IBS5). Briefly: PfCDPK4 kinase inhibitors, biochemical, TCAMS library (AID 1159588; cut-off not given, nearly all actives have IC50 up to about 0.91 µM). The following applies: recombinant PfCDPK4, Kinase-Glo ATP depletion luminescence.
Experiment [8] in a line: human hepatoma cell viability loss – ATP luminescence, cytotoxicity control for P. falciparum antimalarial project, primary screen (AID 2303;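 active means inhibition above 50%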;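 further: 0% = DMSO wells and 100% = digitonin-killed cells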). The following applies: HepG2 viability, 24-48 h, at 10 µM, stronger effect = higher value.

Values without a mark were called inactive. For some of these results: Results with a measured potency or affinity are listed apart. Activity calls are given as the source filed them. Unless noted, how the calls were made is not given here.

Chain of Protein kinase 7 (PK7), Plasmodium falciparum 3D7 (PF3D7_0213400) (Q7YTF7 1-343): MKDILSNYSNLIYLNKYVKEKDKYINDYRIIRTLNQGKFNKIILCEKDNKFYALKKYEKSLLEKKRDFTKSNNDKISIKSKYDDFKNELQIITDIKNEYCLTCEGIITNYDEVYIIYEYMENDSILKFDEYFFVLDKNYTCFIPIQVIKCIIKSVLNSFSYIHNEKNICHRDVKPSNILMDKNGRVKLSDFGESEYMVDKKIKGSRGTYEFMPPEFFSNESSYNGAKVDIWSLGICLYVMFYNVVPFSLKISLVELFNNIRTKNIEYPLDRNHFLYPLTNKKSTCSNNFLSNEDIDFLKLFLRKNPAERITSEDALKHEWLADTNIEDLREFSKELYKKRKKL
Chain of Plasmodium falciparum protein kinase 6 (PK6, PF3D7_1337100) (Q8IDW1 1-305): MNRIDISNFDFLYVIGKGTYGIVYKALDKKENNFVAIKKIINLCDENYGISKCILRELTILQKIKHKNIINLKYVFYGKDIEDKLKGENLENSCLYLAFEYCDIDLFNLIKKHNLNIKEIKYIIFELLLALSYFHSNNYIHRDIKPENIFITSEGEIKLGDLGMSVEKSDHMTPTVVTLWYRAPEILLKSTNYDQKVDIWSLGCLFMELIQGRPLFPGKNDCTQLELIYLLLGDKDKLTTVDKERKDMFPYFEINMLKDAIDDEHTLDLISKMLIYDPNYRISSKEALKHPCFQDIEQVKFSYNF
Chain of L-lactate dehydrogenase (Plasmodium falciparum (isolate CDC / Honduras)) (Q27743 whole entry, looked up): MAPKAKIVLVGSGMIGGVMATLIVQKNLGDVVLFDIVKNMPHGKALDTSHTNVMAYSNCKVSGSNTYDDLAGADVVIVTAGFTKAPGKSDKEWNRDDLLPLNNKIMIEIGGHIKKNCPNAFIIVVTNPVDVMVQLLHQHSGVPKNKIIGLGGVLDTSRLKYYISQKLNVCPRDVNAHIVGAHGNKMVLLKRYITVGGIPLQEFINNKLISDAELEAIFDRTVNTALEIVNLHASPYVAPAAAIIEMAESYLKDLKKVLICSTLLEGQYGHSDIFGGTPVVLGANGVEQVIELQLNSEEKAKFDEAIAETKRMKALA
Chain of Calcium-dependent protein kinase 1 (Plasmodium falciparum (isolate 3D7)) (P62344 whole entry, looked up): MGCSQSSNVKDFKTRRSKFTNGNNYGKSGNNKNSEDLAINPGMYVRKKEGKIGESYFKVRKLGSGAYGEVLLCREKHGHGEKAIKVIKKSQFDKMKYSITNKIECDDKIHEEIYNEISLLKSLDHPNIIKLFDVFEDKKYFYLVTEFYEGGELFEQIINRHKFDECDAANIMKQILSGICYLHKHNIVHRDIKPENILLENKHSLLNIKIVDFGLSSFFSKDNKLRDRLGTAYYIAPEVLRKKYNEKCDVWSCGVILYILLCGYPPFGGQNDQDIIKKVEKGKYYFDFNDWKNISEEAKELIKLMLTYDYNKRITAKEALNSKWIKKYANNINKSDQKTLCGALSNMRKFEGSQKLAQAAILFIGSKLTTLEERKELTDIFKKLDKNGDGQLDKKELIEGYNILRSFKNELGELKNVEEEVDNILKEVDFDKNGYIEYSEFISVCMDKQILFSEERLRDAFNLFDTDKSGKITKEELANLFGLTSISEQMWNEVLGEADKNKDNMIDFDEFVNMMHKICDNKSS
Chain of Calcium-dependent protein kinase 4 (Plasmodium falciparum (isolate 3D7)) (Q8IBS5 whole entry, looked up): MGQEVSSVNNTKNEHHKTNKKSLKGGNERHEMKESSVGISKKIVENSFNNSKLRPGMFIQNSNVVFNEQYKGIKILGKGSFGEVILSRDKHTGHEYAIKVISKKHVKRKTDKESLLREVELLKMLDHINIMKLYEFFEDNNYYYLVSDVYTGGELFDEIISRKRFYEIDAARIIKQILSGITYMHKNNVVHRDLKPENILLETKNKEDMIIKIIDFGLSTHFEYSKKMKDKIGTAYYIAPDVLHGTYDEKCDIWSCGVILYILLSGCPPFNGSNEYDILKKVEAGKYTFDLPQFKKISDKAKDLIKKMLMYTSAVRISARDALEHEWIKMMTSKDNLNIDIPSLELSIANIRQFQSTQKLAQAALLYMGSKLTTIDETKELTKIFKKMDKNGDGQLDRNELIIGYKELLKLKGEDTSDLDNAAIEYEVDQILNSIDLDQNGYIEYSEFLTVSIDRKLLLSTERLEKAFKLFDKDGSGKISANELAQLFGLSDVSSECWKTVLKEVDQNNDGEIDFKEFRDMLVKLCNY

On to `O=C(NCCCCN1CCN(c2nsc3ccccc23)CC1)c1ccccc1C(=O)NCCCCN1CCN(c2nsc3ccccc23)CC1`, for which the growth inhibition in experiment [1] is 22%; in experiment [3] it was 100% (active). Moreover, in experiment [2], the inhibition is -8%. Besides, the result in experiment [4], in experiment [5], in experiment [6] and in experiment [7] was inactive.

Turning to `N#Cc1cccc(NC(=O)Nc2ccc3c(c2)CN(Cc2c[nH]c4ncccc24)C3)c1`, the figures for the growth inhibition in experiment [1] and in experiment [3] were 12% and 99% (active), respectively. Also, the inhibition was 0% in experiment [8] and 5% in experiment [2]. For the same compound, the result in experiment [4], in experiment [5], in experiment [6] and in experiment [7] was inactive.

For the compound `COc1cc(Cc2cnc(N)nc2N)cc(OCCCCc2ccc([N+](=O)[O-])cc2)c1OC`, the values for the growth inhibition in experiment [1] and in experiment [3] were 4% and 88% (active), respectively. For the same compound, the inhibition in experiment [2] was -10%. For the same compound, the outcome in experiment [4], in experiment [5], in experiment [6] and in experiment [7] was inactive.

For `CCCCCCCCCC(=O)NCC1CC(Br)=NO1` (stereo unspecified), the growth inhibition in experiment [1] is 42%; in experiment [3] it was 87% (active). For the same compound, in experiment [2], the inhibition is -7%. The outcome in experiment [4], in experiment [5], in experiment [6] and in experiment [7] was inactive.

With `CC(=O)Oc1c(Br)c(C)nc(C)c1-c1ccc(Oc2ccc(OC(F)(F)F)cc2)cc1`, the growth inhibition is 97% (active) in experiment [1] and 98% (active) in experiment [3]. Moreover, the inhibition in experiment [2] was -4%. Also, the outcome in experiment [4], in experiment [5], in experiment [6] and in experiment [7] was inactive.

As for `CC(C)c1cccc(OCC2CCN(c3ccc(C(=O)Nc4ccccc4)cn3)CC2)c1`, the growth inhibition in experiment [1] was 90% (active); in experiment [3] it was 95% (active). Besides, the inhibition in experiment [8] was 9%; in experiment [2] it was 4%. Besides, the outcome in experiment [4], in experiment [5], in experiment [6] and in experiment [7] was inactive.

In the case of `O=C(O[C@H]1CN[C@H](C#Cc2cc3ncnc(Nc4ccc5c(ccn5S(=O)(=O)c5cccs5)c4)c3s2)C1)N1CCOCC1`, the values for the growth inhibition in experiment [1] and in experiment [3] were 48% and 85% (active), respectively. Moreover, the inhibition in experiment [8] was -4%; in experiment [2] it was -1%. For the same compound, the outcome in experiment [4], in experiment [5], in experiment [6] and in experiment [7] was inactive.

Consider `CCCc1cc(Cc2cnc(N)nc2N)c2cccnc2c1OC`, for which the growth inhibition in experiment [1] was 3%; in experiment [3], 98% (active). Besides, the inhibition in experiment [2] is 2%. For the same compound, the outcome in experiment [4], in experiment [5], in experiment [6] and in experiment [7] was inactive.

As to `O=C(c1cccc(COc2ccc3c(c2)CCN(C2CCCC2)CC3)c1)N1CCN(c2ccncc2)CC1`, the growth inhibition in experiment [1] is 35%; in experiment [3] it was 100% (active). Further, the inhibition in experiment [8] was 49%; in experiment [2] it was -8%. The outcome in experiment [4], in experiment [5], in experiment [6] and in experiment [7] was inactive.

As for `Nc1nc(N)c2c(Oc3cccc(Cl)c3)cccc2n1`, the results for the growth inhibition in experiment [1] and in experiment [3] were 7% and 97% (active), respectively. In addition, the inhibition in experiment [2] was -7%. Moreover, the result in experiment [4], in experiment [5], in experiment [6] and in experiment [7] was inactive.

Turning to `CCOc1ccc2nc(NC(=O)c3csnn3)sc2c1`, the values for the growth inhibition in experiment [1] and in experiment [3] were 98% (active) and 100% (active), respectively. For the same compound, the values for the inhibition in experiment [8] and in experiment [2] were 6% and 1%, respectively. For the same compound, the result in experiment [4], in experiment [5], in experiment [6] and in experiment [7] was inactive.

As to `CCCCCCCN(Cc1ccc(OC(C)(C)C(=O)OCC)cc1)C(=O)Nc1ccc(Cl)cc1OCC`, the growth inhibition in experiment [1] was 89% (active); in experiment [3], 95% (active). In experiment [2], the inhibition was 1%. For the same compound, the result in experiment [4], in experiment [5], in experiment [6] and in experiment [7] was inactive.

With `O=c1c2ccc(Sc3ccccn3)cc2n(-c2ccccc2)c2cc(Sc3ccccn3)ccc12`, the growth inhibition is 70% (active) in experiment [1] and 89% (active) in experiment [3]. The inhibition in experiment [2] was -3%. The outcome in experiment [4], in experiment [5], in experiment [6] and in experiment [7] was inactive.

For the compound `Nc1nc(Cc2ccc(Cl)cc2)nc(Cc2ccc(Cl)cc2)n1`, the growth inhibition was -2% in experiment [1] and 85% (active) in experiment [3]. In experiment [2], the inhibition is 2%. In addition, the result in experiment [4], in experiment [5], in experiment [6] and in experiment [7] was inactive.

As for `CCN(c1ccc(O)c(CN2CCCCC2)c1)c1ccc([N+](=O)[O-])cn1`, the results for the growth inhibition in experiment [1] and in experiment [3] were 64% (active) and 94% (active), respectively. Further, the inhibition in experiment [2] is 2%. In addition, the result in experiment [4], in experiment [5], in experiment [6] and in experiment [7] was inactive.

In the case of `Nc1nc(N)c2c3c(ccc2n1)NCCC3`, the growth inhibition in experiment [1] is -10%; in experiment [3], 97% (active). Besides, the inhibition in experiment [2] was -3%. Also, the outcome in experiment [4], in experiment [5], in experiment [6] and in experiment [7] was inactive.

Consider `CCN(CC)c1ccc2nc(N)nc(N)c2c1`, for which the growth inhibition is -2% in experiment [1] and 93% (active) in experiment [3]. For the same compound, the inhibition in experiment [2] is 2%. Besides, the result in experiment [4], in experiment [5], in experiment [6] and in experiment [7] was inactive.

Consider `Cc1[nH]c(C)c(-c2ccc(S(=O)(=O)c3ccc(Cl)cc3)cc2)c(=O)c1Br`, for which the growth inhibition in experiment [1] and in experiment [3] was 97% (active) throughout. The inhibition in experiment [2] is 5%. The result in experiment [4], in experiment [5], in experiment [6] and in experiment [7] was inactive.

In the case of `Cc1[nH]c(C)c(-c2ccc(Oc3ccc(S(C)=O)cc3)cc2)c(=O)c1Br` (stereo unspecified), the figures for the growth inhibition in experiment [1] and in experiment [3] were 64% (active) and 91% (active), respectively. The inhibition in experiment [2] was 0%. For the same compound, the result in experiment [4], in experiment [5], in experiment [6] and in experiment [7] was inactive.

For `Nc1nc(N)c2c(n1)CCc1cc(Br)ccc1-2`, the figures for the growth inhibition in experiment [1] and in experiment [3] were 4% and 87% (active), respectively. Also, the inhibition in experiment [2] was 6%. The result in experiment [4], in experiment [5], in experiment [6] and in experiment [7] was inactive.

Turning to `CC(C)(C)c1ccc(-c2nc3c(ccc4nc(N)nc(N)c43)[nH]2)cc1`, the growth inhibition is 101% (active) in experiment [1] and 100% (active) in experiment [3]. For the same compound, the inhibition in experiment [2] was 1%. The outcome in experiment [4], in experiment [5], in experiment [6] and in experiment [7] was inactive.

Turning to `Nc1nc(N)c2c(ccc3[nH]c(-c4ccccc4Cl)nc32)n1`, the growth inhibition in experiment [1] and in experiment [3] was 101% (active) throughout. In addition, the inhibition in experiment [2] is -1%. The result in experiment [4], in experiment [5], in experiment [6] and in experiment [7] was inactive.

Take `Cc1[nH]c(C)c(-c2ccc(Oc3ccc(Cl)cc3)cc2)c(=O)c1I`: the growth inhibition in experiment [1] was 49%; in experiment [3], 88% (active). Besides, the inhibition in experiment [2] is 5%. Besides, the outcome in experiment [4], in experiment [5], in experiment [6] and in experiment [7] was inactive.
